# Sampled rows, rich in hits. Any-hit rate of the full collection: about 1.3%.
# IL-2 act: IL-2 activation; IL-2 activation reporter assay, cell-based qHTS; stimulated with anti-CD3/CD4/CD28 beads; in transgenic mouse T cells; activation, % (series mostly up to about 46 µM); actives 0.065% (n = 360,000); AID 652025; in the data active = activation above about 50%; inconclusive = mostly about 30% to 49%
#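 Screening format: compound pinned onto unstimulated transgenic mouse T cells, 60 min incubation, then anti-CD3/anti-CD4/anti-CD28 bead stimulation for 18 hours at 37 degrees C, followed by EGFP and DsRed detection.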
# Mito fusion yeast: mitochondrial division inhibition or fusion activation | S. cerevisiae fusion-defective mutant growth rescue, CellTiterGlo 48 h | AID 485298 | actives 0.23% (n = 320,000) | Potency, µM (series often up to 46.1 µM), actives largely listed as activators; also: nearly all actives have a fitted effect of over 45% in size
#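 Growth-rescue viability read-out: after 48 h at the non-permissive 37C in glycerol/ethanol YPEG, yeast mitochondrial fusion mutants are measured by CellTiterGlo luminescence; compounds (23 nl pinned per well) restoring growth score as division inhibitors or fusion activators.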
# BRCA1 expr up: increases BRCA1 expression. MCF7-BRCA1-FFLuc reporter, luminescence, 48 h; response scale: scaled: vehicle 0%, 10 µM genistein 100%. Potency, µM (top dose mostly 46.1 µM), most hits filed as activators. actives 1.1% (n = 380,000). AID 624202; also: nearly all actives have a fitted effect of over 80% in size
#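 Luminescence from a BRCA1-driven firefly luciferase in MCF7 cells was the read-out, taken 15 min after substrate addition following 48 h compound exposure at 37 °C. Data were normalized to a 10 microM genistein control and DMSO vehicle.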
# p53 reactivator: restores transcriptional activity of mutant p53 | H1299 p53-A138V BP100-luciferase reporter, luminescence, 24 h | Potency, µM (doses to about 92.2 µM), hits mostly activators | actives 0.063% (n = 320,000); also: nearly all actives have a fitted effect of over 45% in size
#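 p53-null H1299 cells stably carrying temperature-sensitive p53-A138V and a BP100-luciferase reporter were pinned with compounds (4-point, 1:5 series) and held 24 hrs at 37 deg C. Luminescence was read 10 min after detection reagent.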
# TCR activator: activators of T cell receptors; primary human leukocytes, anti-CD3, IL-2 HTRF, 48 h; Potency, µM (series often up to 9.22 µM), most hits filed as activators; 330,000 tested, under 10 active; AID 504894
#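 Using a-CD3 beads without co-stimulation, primary human leukocytes were exposed to compounds for 48 hr. An HTRF IL-2 kit measured the cytokine, with europium-to-d2 energy transfer producing emission at 665nm upon 320nm excitation.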
# Hits are given with their value; n = inactive; u = inconclusive; x = no result shown. Unless noted, calls follow the shape of the dose curve; as a rule, active = well fitted curve in the direction sought with a large enough effect; inconclusive = small, poorly fitted or top-dose-only effect, or another doubt; inactive = no such curve, though single readings can be large; an effect the other way counts as inactive or inconclusive.
SMILES,IL-2 act,Mito fusion yeast,BRCA1 expr up,p53 reactivator,TCR activator
CCOC(=O)CC(NC(=O)CCc1c(C)nc2c(c1C)c(=O)n(C)c(=O)n2C)c1ccc(OCC)c(OC)c1 (stereo not given),x,x,n,x,x
COc1ccc(C(=O)Nn2cnc3ccccc3c2=O)c(OC)c1,n,n,8.91µM,n,n
O=C(C[N+]12CN3CN(CN(C3)C1)C2)c1ccc(Cl)cc1,x,x,n,x,x
Cc1cc(C(=O)COc2ncnc3sccc23)c(C)n1C1CC1,n,n,8.9µM,u,n
CC1CC(C)(C)NC(=S)N1CCCC(=O)Nc1ccc2c(c1)OCCO2 (stereo not given),n,n,13µM,n,n
O=C(c1cc(F)c(F)cc1Cl)N1CCN(c2ccc([N+](=O)[O-])c3ncccc23)CC1,n,n,n,n,n
CCn1cc([N+](=O)[O-])c(C(=O)Nc2ccc3c(c2)OCCO3)n1,n,n,5.01µM,n,n
CCOc1ccc(NC(=O)CN2C(=O)C3(SCC(=O)N3c3ccc(F)cc3)c3ccccc32)cc1 (stereo not given),x,x,n,x,x
COc1cccc(N=Nc2ccc(O)c3ncccc23)c1,n,n,n,u,n
Cc1cc(CNC(=O)c2cc(COc3ccc(F)c(F)c3)on2)nn1C,n,n,8.9µM,n,n
COc1cc(C2Nc3ccccc3C(=O)N2c2ccccc2)ccc1O (stereo not given),n,n,7.9µM,u,n
O=C(c1ccccc1)c1cc2ccccc2oc1=O,n,n,n,n,n
COc1nc(NCc2cccnc2)nc(OC)n1,n,n,n,n,n
CCOc1ccc(/C=C/c2cc[n+](C)c3ccccc23)cc1OCC,x,x,n,x,x
O=C(Nc1ccc2c(c1)OCCO2)NC12CC3CC(CC(C3)C1)C2,n,n,3.5µM,u,n
CCOc1cc(C2Nc3ccccc3C(=O)N2c2ccccc2)c(Br)cc1OCC(=O)O (stereo not given),n,n,n,n,n
CCN1CCN(CC(=O)Nc2nc3ccc(C)cc3s2)CC1,n,n,n,u,x
Cc1ccc(Sc2ccc(NC(=O)CCl)cc2)cc1C,n,14µM,n,n,n
CCOC(=O)c1cc2c(=O)c3cc(C)ccc3oc2nc1C,n,n,11µM,u,n
CC(=O)c1cc2c(=O)c3cc(C)ccc3oc2nc1C,n,n,11µM,n,n
CN(C)c1ccc(/C=C2\NC(=O)NC2=O)cc1,x,x,n,x,x
COc1cccc(N=Nc2ccc3cccnc3c2O)c1,n,n,n,35µM,n
CCOC(=O)C(C)Sc1ccc2nnc(-c3ccc(OCC)cc3)n2n1 (stereo not given),x,x,n,x,x
Cc1ccccc1Cn1nnc(-c2ccc3c(c2)OCO3)n1,n,n,u,u,n
CCOC(=O)c1c(C)[nH]c(C=Nc2ccc(OC)cc2)c1O,n,n,6.31µM,u,n
SMILES,IL-2 act,Mito fusion yeast,BRCA1 expr up,p53 reactivator,TCR activator
Cc1cc(Cl)ccc1OCC(=O)Nc1cccc(-c2nc3ccccc3o2)c1,x,x,n,x,x
COc1c2ccoc2nc2c(OC)cccc12,n,n,25µM,n,n
Cc1ccccc1OCC(=O)NCC(=O)OCC(=O)c1ccc(Br)cc1,x,x,n,x,x
COCCCCOc1cc2nc(N3CCCN(C)CC3)nc(NC3CCN(C)CC3)c2cc1OC,x,x,n,x,x
O=c1[nH]c(=S)c2n[nH]nc2[nH]1,x,x,n,x,x
Cc1ccc(C(=O)CN2C(=O)NC3(CCCCCC3)C2=O)c(C)c1,n,n,6.3µM,n,n
COc1ccc(S(=O)(=O)c2c(SC)nn(CC(=O)Nc3ccc(C)c(Cl)c3)c2N)cc1,x,x,n,x,x
O=[N+]([O-])c1ccc(COc2cccc3cccnc23)cc1,n,n,11.2µM,n,n
Cn1c(/C(C#N)=C/c2ccncc2)nc2ccccc21,n,n,n,n,n
OC(C[n+]1cccc(Br)c1)c1ccccc1 (stereo not given),x,x,n,x,x
Clc1ccc(SCc2cn3cccnc3n2)cc1,n,n,n,u,n
CCOC(=O)C(C(C)=O)c1c(Br)c(O)c(O)c2c(C(=O)c3ccc(C)cc3)coc12 (stereo not given),n,n,n,25µM,x
CC(C)(C)c1ccc(OCCn2c(CCNC(=O)C3CCCCC3)nc3ccccc32)cc1,x,x,n,x,x
Nc1ncnc2c1ncn2COC(CO)CO,x,x,n,x,x
CC(C)CC1Nc2ncnc(N3CCCCC3)c2N(Cc2ccc(Br)cc2)C1=O (stereo not given),n,22.4µM,n,n,n
CN(C)CCNc1nc2sc3c(c2c(=O)n1CCc1ccccc1)CCCCC3,n,n,n,n,n
COc1ccc(C(=O)Nc2cccc(-c3cnc4ccccc4n3)c2)cc1,n,n,4µM,n,n
CCn1cc([N+](=O)[O-])c(C(=O)NCc2ccc3c(c2)OCO3)n1,n,n,n,n,n
C/C(=N\NC(=O)C1CC1)c1ccc(Cl)c(Cl)c1,n,n,n,n,n
CCN1CCN(Cc2ccccc2NC(=O)Nc2ccc(C)cc2)CC1,n,n,6.31µM,n,n
O=C(OCc1ccccc1F)c1ccc2c(c1)-c1ccccc1C2=O,n,n,7.08µM,u,n
CCCCOc1ccc(S(=O)(=O)NNC(=O)c2cc3ccccc3o2)cc1,n,11.2µM,n,n,n
CC(C)(C)OC(=O)N/N=C\c1ccc(OC(=O)c2ccco2)cc1,n,n,7.94µM,n,n
CC1CC(C)CN(CC(=O)Nc2ccc3c(c2)OCCO3)C1 (stereo not given),n,n,13µM,n,n
C=CCn1cccc(C(=O)Nc2ccc(C)c(Cl)c2)c1=O,n,n,4.47µM,u,n
SMILES,IL-2 act,Mito fusion yeast,BRCA1 expr up,p53 reactivator,TCR activator
COc1cc(C=O)ccc1OCCCOc1ccccc1[N+](=O)[O-],n,n,7.1µM,u,n
Cc1ccc(Cl)cc1NC(=O)c1ccc(Cn2cc(Cl)cn2)cc1,n,20µM,n,n,n
Oc1ccc(CNCc2ccc3c(c2)OCO3)c2cccnc12,x,n,x,x,x
COc1ccc(CNc2ccc3c(c2)nc(C)n3C)cc1OC,n,n,n,x,n
c1ccc(OCc2nc3ccccc3[nH]2)cc1,n,n,u,u,n
Nc1cc([N+](=O)[O-])cc(N)c1N,x,x,n,x,x
CCC(Sc1ncc(S(=O)(=O)c2ccc(Cl)cc2)c(=O)[nH]1)C(=O)Nc1ccc(OC)cc1 (stereo not given),x,x,n,x,x
CCCCSc1nnc(-c2c[nH]c3ccccc23)n1C,n,n,u,u,n
C=C(/C=C/c1ccc(N(C)C)cc1)c1nc2ccccc2s1,x,x,n,x,x
O=C(Cc1ccccc1)Nc1ccc(NC(=O)c2ccccc2)nc1,n,n,13µM,n,n
Cc1ccc(NC(=S)N/C(=N/S(=O)(=O)c2ccccc2)c2ccccc2)cc1,n,n,12.6µM,u,n
